Results on eight compounds are retold here after ChEMBL document CHEMBL1961873, “Compounds: GSK PKIS; Assays: Nanosyn kinase panel” (2012).

In test [1] the target is T1, Serine/threonine-protein kinase D2 (Homo sapiens) (UniProt Q9BZL6).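 Also: mean value of PRKD2 inhibition, from the GSK PKIS screening panel.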
T1 sequence (whole entry): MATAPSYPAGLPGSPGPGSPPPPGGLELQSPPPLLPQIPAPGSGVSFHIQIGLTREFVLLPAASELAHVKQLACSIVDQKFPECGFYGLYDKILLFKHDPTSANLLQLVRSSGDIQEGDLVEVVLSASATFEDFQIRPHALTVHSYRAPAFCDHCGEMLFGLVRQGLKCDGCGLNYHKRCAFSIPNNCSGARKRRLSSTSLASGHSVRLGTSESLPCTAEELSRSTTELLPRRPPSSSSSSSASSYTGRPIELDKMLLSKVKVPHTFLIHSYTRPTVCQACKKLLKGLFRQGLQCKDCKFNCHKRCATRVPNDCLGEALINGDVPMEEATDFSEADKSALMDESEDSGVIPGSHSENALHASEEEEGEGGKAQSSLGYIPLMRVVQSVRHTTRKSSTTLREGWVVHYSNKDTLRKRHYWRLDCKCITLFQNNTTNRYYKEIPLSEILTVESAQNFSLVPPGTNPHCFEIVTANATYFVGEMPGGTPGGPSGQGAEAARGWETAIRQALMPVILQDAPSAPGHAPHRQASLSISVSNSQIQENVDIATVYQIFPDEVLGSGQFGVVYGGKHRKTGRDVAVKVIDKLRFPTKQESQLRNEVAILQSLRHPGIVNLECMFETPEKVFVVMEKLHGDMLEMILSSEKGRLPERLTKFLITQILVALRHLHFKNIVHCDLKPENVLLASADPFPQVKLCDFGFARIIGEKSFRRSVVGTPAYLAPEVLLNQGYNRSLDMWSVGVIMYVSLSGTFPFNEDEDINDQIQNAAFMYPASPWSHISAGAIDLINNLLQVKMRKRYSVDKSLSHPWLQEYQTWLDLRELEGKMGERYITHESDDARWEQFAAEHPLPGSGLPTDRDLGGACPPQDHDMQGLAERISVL
Particulars: at 1 µM.

In test [2] the target is T2, Serine/threonine-protein kinase D3 (Homo sapiens) (UniProt O94806).
T2 sequence (whole entry): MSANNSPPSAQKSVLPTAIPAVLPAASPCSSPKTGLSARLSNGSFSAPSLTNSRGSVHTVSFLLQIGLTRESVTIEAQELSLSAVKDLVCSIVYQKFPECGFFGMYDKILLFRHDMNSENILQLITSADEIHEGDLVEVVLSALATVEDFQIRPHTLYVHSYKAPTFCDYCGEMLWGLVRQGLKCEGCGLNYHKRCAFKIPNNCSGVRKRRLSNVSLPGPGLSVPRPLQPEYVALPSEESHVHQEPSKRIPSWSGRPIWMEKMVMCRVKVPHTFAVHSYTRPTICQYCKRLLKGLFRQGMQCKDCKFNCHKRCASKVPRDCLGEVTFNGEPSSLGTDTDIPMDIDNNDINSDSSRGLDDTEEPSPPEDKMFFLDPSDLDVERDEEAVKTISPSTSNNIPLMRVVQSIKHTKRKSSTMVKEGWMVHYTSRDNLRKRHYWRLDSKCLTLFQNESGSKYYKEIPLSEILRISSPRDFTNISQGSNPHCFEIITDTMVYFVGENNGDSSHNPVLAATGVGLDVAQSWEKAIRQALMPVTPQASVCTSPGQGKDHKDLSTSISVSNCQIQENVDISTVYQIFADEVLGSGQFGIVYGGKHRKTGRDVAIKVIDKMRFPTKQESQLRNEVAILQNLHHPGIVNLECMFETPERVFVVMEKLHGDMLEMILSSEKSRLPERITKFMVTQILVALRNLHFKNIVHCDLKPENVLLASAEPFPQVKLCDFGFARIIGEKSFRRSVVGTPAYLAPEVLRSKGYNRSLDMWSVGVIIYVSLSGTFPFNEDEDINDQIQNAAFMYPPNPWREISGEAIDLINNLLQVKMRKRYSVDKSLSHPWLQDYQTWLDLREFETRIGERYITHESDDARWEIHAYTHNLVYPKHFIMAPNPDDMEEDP
Particulars: at 0.1 µM.

The target of test [3] is T2, Serine/threonine-protein kinase D3 (Homo sapiens). Particulars: at 1 µM.
In test [4] the target is T3, cGMP-dependent protein kinase 1 (Homo sapiens) (UniProt Q13976).
T3 sequence (whole entry): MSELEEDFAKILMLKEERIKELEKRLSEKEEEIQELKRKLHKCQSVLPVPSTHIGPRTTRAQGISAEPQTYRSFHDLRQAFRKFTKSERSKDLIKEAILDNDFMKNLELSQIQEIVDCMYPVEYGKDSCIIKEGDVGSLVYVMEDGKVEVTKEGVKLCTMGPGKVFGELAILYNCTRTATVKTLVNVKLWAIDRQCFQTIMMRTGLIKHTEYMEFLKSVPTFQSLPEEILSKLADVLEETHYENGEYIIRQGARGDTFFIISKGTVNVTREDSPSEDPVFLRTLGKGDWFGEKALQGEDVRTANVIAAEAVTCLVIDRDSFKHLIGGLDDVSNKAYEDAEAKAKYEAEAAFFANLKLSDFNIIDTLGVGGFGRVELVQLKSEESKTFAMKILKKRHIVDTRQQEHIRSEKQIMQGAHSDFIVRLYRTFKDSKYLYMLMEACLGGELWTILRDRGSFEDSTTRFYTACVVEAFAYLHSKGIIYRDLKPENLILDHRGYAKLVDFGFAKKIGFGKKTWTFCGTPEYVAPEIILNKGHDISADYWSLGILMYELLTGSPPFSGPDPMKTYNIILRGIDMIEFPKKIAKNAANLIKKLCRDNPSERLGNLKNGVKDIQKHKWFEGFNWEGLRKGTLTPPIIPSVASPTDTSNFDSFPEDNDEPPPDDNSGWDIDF
Particulars: at 0.1 µM.

Test [5] deals with T3, cGMP-dependent protein kinase 1 (Homo sapiens). Particulars: at 1 µM.
For test [6], the target named is T4, cGMP-dependent protein kinase 2 (Homo sapiens) (UniProt Q13237).
T4 sequence (whole entry): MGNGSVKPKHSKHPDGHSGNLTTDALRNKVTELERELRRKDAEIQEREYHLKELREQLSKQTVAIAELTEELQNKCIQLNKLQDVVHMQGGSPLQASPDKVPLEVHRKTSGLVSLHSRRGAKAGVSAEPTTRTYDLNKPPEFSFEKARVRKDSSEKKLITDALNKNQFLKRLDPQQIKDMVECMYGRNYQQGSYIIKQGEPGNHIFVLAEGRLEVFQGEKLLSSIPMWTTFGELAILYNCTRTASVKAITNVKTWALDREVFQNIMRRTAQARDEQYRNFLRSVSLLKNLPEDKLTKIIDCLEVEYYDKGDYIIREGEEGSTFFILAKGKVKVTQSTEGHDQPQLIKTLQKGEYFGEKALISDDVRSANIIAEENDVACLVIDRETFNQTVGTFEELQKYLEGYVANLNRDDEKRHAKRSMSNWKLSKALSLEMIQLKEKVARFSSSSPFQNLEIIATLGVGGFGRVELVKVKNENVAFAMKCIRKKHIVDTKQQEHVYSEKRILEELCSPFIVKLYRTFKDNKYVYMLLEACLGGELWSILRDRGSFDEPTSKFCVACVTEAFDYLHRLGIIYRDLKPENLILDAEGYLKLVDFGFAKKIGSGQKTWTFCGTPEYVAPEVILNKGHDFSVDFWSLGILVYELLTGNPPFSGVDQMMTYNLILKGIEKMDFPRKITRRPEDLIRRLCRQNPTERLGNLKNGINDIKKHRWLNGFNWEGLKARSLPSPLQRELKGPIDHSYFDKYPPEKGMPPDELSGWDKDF
Particulars: at 0.1 µM.

Test [7] concerns the target T4, cGMP-dependent protein kinase 2 (Homo sapiens). Particulars: at 1 µM.
In test [8] the target is T5, cAMP-dependent protein kinase catalytic subunit PRKX (Homo sapiens) (UniProt P51817).
T5 sequence (whole entry): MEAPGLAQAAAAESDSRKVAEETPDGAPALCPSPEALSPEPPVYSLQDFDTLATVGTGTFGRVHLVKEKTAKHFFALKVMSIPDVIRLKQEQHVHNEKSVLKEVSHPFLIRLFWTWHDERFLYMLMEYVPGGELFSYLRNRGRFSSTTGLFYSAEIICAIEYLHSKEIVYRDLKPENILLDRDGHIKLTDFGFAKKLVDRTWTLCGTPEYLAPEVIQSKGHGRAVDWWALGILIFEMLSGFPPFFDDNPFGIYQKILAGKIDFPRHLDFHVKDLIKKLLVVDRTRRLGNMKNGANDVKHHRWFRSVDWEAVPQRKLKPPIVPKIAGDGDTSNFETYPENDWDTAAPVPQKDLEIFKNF
Particulars: at 0.1 µM.

Test [9] deals with T5, cAMP-dependent protein kinase catalytic subunit PRKX (Homo sapiens). Particulars: at 1 µM.
Test [10] concerns the target Rho-associated protein kinase 1 (Homo sapiens) (UniProt Q13464). The following applies: at 0.1 µM.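 Also: values are mean percent inhibition of ROCK1.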

By inhibition is commonly meant the relative decrease from the control value, in per cent.

The structures appear in SMILES notation.

Chain of Rho-associated protein kinase 1 (Homo sapiens) (Q13464 2-1354 limits assumed): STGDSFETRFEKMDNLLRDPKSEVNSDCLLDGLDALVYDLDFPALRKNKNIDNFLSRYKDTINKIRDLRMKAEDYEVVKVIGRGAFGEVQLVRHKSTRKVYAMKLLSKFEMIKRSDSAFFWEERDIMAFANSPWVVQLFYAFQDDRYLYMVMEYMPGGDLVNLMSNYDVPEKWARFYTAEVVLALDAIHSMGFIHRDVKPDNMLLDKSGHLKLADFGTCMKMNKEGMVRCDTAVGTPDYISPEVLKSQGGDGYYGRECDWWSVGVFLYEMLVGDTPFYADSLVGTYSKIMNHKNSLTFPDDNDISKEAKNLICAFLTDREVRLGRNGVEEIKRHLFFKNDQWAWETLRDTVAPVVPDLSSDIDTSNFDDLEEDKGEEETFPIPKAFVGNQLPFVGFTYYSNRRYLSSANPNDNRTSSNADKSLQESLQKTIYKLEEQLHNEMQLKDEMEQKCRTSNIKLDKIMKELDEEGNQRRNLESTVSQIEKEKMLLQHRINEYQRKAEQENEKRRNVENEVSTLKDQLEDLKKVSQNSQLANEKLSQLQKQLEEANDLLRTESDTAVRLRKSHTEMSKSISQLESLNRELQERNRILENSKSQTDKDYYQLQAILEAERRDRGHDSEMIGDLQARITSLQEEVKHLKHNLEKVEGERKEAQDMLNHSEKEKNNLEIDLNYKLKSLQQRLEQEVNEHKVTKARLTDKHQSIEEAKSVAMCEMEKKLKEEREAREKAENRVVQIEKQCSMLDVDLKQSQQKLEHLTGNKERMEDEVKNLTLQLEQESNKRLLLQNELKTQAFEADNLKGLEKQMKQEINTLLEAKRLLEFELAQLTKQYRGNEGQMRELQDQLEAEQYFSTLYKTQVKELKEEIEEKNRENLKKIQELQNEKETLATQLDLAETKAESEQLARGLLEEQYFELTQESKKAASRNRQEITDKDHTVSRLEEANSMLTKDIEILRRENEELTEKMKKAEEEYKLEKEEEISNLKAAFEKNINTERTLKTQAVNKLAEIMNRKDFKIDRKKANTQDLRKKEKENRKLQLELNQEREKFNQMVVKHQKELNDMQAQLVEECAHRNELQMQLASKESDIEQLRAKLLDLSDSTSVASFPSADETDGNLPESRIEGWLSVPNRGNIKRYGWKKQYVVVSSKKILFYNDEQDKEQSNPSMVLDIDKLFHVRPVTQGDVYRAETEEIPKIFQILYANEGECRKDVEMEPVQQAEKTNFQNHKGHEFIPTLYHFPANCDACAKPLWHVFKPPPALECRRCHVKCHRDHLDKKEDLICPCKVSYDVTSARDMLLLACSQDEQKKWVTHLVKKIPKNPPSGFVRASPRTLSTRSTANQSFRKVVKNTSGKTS

`CCCN1CCC(c2ccc(Nc3nc(Nc4cc(F)ccc4C(N)=O)c4cc[nH]c4n3)c(OC)c2)CC1`: the inhibition in test [1] stood at 75.7%; in test [2] it was 13.6%; in test [3] it was 65.9%; in [4], 9.75%; in test [5] it was 46.5%; in [6], 8.54%. The inhibition stood at 47% in [7], 1.4% in test [8], 4.23% in test [9] and 17.2% in test [10].
With `COc1ccc2c(-c3ccnc(Nc4cccc(OC(F)(F)F)c4)n3)cnn2n1`, the inhibition in [1] was found to be 5.35%; in test [2], 3.53%; in test [3] it was 5.76%; in test [4], 2.98%; in test [5], 14.2%; in test [6] it was 1.96%. The inhibition turned out to be 7.99% in test [7], 2.02% in [8], 3.71% in test [9] and 1.01% in test [10].
For `COc1ccc(-c2cc3c(N)ncnc3o2)cc1`, the inhibition in test [1] is -0.42%; in test [2], -1.77%; in test [3], -1.37%; in [4], -0.46%; in [5], 0.25%; in test [6], -1.2%. Moreover, the inhibition in test [7] is 1.5%; in test [8], 0.58%; in test [9] it was 0.29%; in [10] it was -0.42%.
As to `N#Cc1c(NC(=O)c2ccc(F)cc2)sc2c1CCCC2`, the inhibition in test [1] is 2.16%; in [2], 1.7%; in [3] it was 1.92%; in test [4], 0.21%; in test [5] it was 1.54%; in test [6] it was -0.45%. The inhibition was determined as 3.35% in test [7], 0.52% in test [8], 1.79% in [9] and 0.43% in test [10].
Regarding `c1cc(-c2cnn3nc(N4CCOCC4)ccc23)nc(NC2CC2)n1`, the inhibition in [1] was found to be 52.4%; in test [2], 5.91%; in test [3], 49.9%; in test [4] it was 2.98%; in [5], 6.68%; in [6], 2.25%. The inhibition in test [7] is 11.9%; in [8] it was 1.09%; in test [9] it was -0.73%; in test [10] it was 1.67%.
For the compound `CN(C)CCOc1ccc(-c2nc(-c3ccncc3)c(-c3ccc4c(c3)CC/C4=N\O)[nH]2)cc1`, the inhibition in test [1] is 6.37%; in test [2] it was 3.58%; in [3] it was 5.44%; in test [4], 2.17%; in test [5], 6.12%; in [6], 2.69%. In addition, the inhibition in test [7] was 12.3%; in test [8] it was 1.16%; in [9], 1.33%; in test [10], 0.51%.
For `Fc1ccc(-c2nn3ccccc3c2-c2ccncc2)cc1`, the inhibition in test [1] came out at 5.87%; in test [2], 3.07%; in [3] it was 4.89%; in test [4], 3.89%; in test [5], 5.24%; in test [6], 2.4%. Further, the inhibition in test [7] turned out to be 3.57%; in [8] it was 1.41%; in test [9], 3.65%; in test [10], 5.05%.
For the compound `Fc1cccc(COc2ccc(Nc3ncnc4sc(-c5ccco5)cc34)cc2Cl)c1`, the inhibition in test [1] worked out at 2.52%; in test [2] it was 5.28%; in test [3], 4.41%; in [4], 2.93%; in test [5], 1.81%; in [6], 1.59%. Moreover, the inhibition in test [7] is -0.65%; in test [8] it was 2.01%; in test [9], 2.86%; in test [10], 2.54%.
